Test results from PubChem BioAssay (NCI).
Compounds without any hit were thinned out: in the full panel of roughly 79,000, 15% have a hit. Unmarked numbers belong to inactive results. Active and inactive are the calls of the source. Cut-off read from the data, not from the text of the source: active = growth inhibition above about 70%; inactive = the rest.

Experiments:
[1] = NCI Yeast Anticancer Drug Screen. Data for the rad52 strain (AID 147);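 note: 0% = growth of vehicle-treated control cultures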; details: S. cerevisiae rad52 mutant growth inhibition, active compounds read high
Summary of the method: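 The repair-mutant yeast strain was incubated with compounds, then growth was read and inhibition derived relative to vehicle.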

[2] = NCI Yeast Anticancer Drug Screen. Data for the wt1 strain (AID 149);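 note: 0% = growth of vehicle-treated wt1 cultures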; details: S. cerevisiae wt1 strain (SPY 50644) growth inhibition, active compounds read high
Summary of the method: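 Vehicle-normalised growth inhibition; strain wt1; compound exposure.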

[3] = NCI Yeast Anticancer Drug Screen. Data for the rad50EPP+ strain (AID 151);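 note: 0% = growth of vehicle-treated control cultures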; details: S. cerevisiae rad50 mutant strain, active compounds read high
Summary of the method: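 Vehicle-normalised growth inhibition; rad50EPP+ yeast strain, altered in DNA damage repair, compound-treated.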

[4] = NCI Yeast Anticancer Drug Screen. Data for the mgt1 strain (AID 153); details: S. cerevisiae mgt1 mutant growth inhibition, active compounds read high
Summary of the method: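 Vehicle-normalized growth inhibition is determined in mgt1 yeast, a strain selected for a defined alteration in DNA repair or cell cycle control.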

[5] = NCI Yeast Anticancer Drug Screen. Data for the rad50 strain (AID 155);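 note: 0% = growth of vehicle-only cultures of the same strain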; details: S. cerevisiae rad50 strain growth inhibition, active compounds read high
Summary of the method: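 A DNA repair-deficient yeast mutant serves as the test organism; compound-induced growth inhibition is calculated against vehicle-treated cells.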

[6] = NCI Yeast Anticancer Drug Screen. Data for the mec2-1 strain (AID 157); details: S. cerevisiae mec2-1 strain, active compounds read high
Summary of the method: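 Mutant yeast (mec2-1) grown with compound; growth inhibition relative to vehicle control reported.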

[7] = NCI Yeast Anticancer Drug Screen. Data for the rad14 strain (AID 159);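 note: 0% = growth of vehicle-treated control cultures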; details: S. cerevisiae rad14 strain growth inhibition, active compounds read high
Summary of the method: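 Vehicle-treated cultures served as the baseline for growth inhibition of a DNA repair-mutant yeast strain exposed to each compound.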

[8] = NCI Yeast Anticancer Drug Screen. Data for the sgs1 mgt1 strain (AID 161);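 note: 0% = growth of cultures given vehicle only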; details: S. cerevisiae sgs1 mgt1 strain, active compounds read high
Summary of the method: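 Growth of a repair-deficient yeast mutant was monitored after compound treatment and expressed as inhibition relative to vehicle-treated cultures.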

[9] = NCI Yeast Anticancer Drug Screen. Data for the CLN2oe strain (AID 163);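 note: 0% = growth of vehicle-only control cultures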; details: S. cerevisiae CLN2oe strain, active compounds read high
Summary of the method: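 Compounds are applied to yeast harbouring a defined cell-cycle control change; reduced growth compared with vehicle-treated controls gives the value.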

[10] = NCI Yeast Anticancer Drug Screen. Data for the cln2 rad14 strain (AID 165);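 note: 0% = growth equal to vehicle treated cultures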; details: S. cerevisiae cln2 rad14 strain, active compounds read high
Summary of the method: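 Readout is yeast growth inhibition versus vehicle-treated controls, using a strain with cln2 and rad14 alterations exposed to compound.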

[11] = NCI Yeast Anticancer Drug Screen. Data for the bub3 strain (AID 167); details: S. cerevisiae bub3 mutant strain, active compounds read high
Summary of the method: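 Inhibition values come from growth of compound-treated mutant yeast normalised to vehicle-treated controls.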

[12] = NCI Yeast Anticancer Drug Screen. Data for the wt2 strain (AID 169);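 note: 0% = growth of vehicle-treated yeast cultures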; details: S. cerevisiae wt2 strain growth inhibition, active compounds read high
Summary of the method: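 Against vehicle-treated controls, the growth of yeast exposed to each compound was compared, and the inhibition was recorded.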

[13] = NCI Yeast Anticancer Drug Screen. Data for the mlh1 strain (AID 171);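 note: 0% = growth of vehicle-treated control cultures of the same strain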; details: S. cerevisiae mlh1 strain growth inhibition, active compounds read high
Summary of the method: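 Measured: yeast growth. Reference: vehicle-treated controls. Organism: strain with a defined alteration affecting DNA damage repair or cell cycle control, treated with compound.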

[14] = NCI Yeast Anticancer Drug Screen. Data for the sgs1 strain (AID 173);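 note: 0% = growth of vehicle-only control cultures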; details: S. cerevisiae sgs1 mutant, active compounds read high
Summary of the method: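 Each compound was added to cultures of the altered yeast strain. Growth was recorded, and inhibition was derived by comparison with vehicle controls.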

[15] = NCI Yeast Anticancer Drug Screen. Data for the mlh1 rad18 strain (AID 175); details: S. cerevisiae mlh1 rad18 strain growth inhibition, active compounds read high
Summary of the method: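 Genetically defined yeast (DNA repair-deficient) exposed to compounds; growth inhibition determined relative to vehicle.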

[16] = NCI Yeast Anticancer Drug Screen. Data for the rad18 strain (AID 177); details: S. cerevisiae rad18 mutant growth inhibition, active compounds read high
Summary of the method: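 Vehicle-treated cultures served as the baseline for scoring compound-induced growth inhibition in DNA-repair-mutant yeast.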

[17] = at 5.0 µM (retest, dose inferred, filed as 0.5)
[18] = at 50.0 µM (retest, dose inferred, filed as 5.0)

Cn1cc(NC(=O)c2cc(NC(=O)CN=C(N)N)cn2C)cc1C(=O)NCCC(=N)N
growth inhibition ([1]; at 1.2 µM): 21%
growth inhibition ([1]; at 3.7 µM): 7%
growth inhibition ([1]; at 11.0 µM): 56%
growth inhibition ([1]; at 33.0 µM): 97% (active)
growth inhibition ([1]; at 100.0 µM): 98% (active)
growth inhibition ([2]; at 1.2 µM): 17%
growth inhibition ([2]; at 3.7 µM): 26%
growth inhibition ([2]; at 11.0 µM): 24%
growth inhibition ([2]; at 33.0 µM): 85% (active)
growth inhibition ([2]; at 100.0 µM): 96% (active)
growth inhibition ([3]; at 1.2 µM): 19%
growth inhibition ([3]; at 3.7 µM): 1%
growth inhibition ([3]; at 11.0 µM): 24%
growth inhibition ([3]; at 33.0 µM): 73% (active)
growth inhibition ([3]; at 100.0 µM): 96% (active)
growth inhibition ([4]; at 1.2 µM): 1%
growth inhibition ([4]; at 3.7 µM): 6%
growth inhibition ([4]; at 11.0 µM): 5%
growth inhibition ([4]; at 33.0 µM): 94% (active)
growth inhibition ([4]; at 100.0 µM): 99% (active)
growth inhibition ([5]; at 1.2 µM): 0%
growth inhibition ([5]; at 3.7 µM): 4%
growth inhibition [5, 17]: -30%
growth inhibition ([5]; at 11.0 µM): 67%
growth inhibition ([5]; at 33.0 µM): 97% (active)
growth inhibition [5, 18]: 87% (active)
growth inhibition ([5]; at 50.0 µM): 89.2% (active)
growth inhibition ([5]; at 100.0 µM): 97% (active)
growth inhibition ([6]; at 1.2 µM): 20%
growth inhibition ([6]; at 3.7 µM): 18%
growth inhibition [6, 17]: -11%
growth inhibition ([6]; at 11.0 µM): 31%
growth inhibition ([6]; at 33.0 µM): 95% (active)
growth inhibition [6, 18]: 44%
growth inhibition ([6]; at 50.0 µM): 87.5% (active)
growth inhibition ([6]; at 100.0 µM): 99% (active)
growth inhibition ([7]; at 1.2 µM): 18%
growth inhibition ([7]; at 3.7 µM): -2%
growth inhibition ([7]; at 11.0 µM): 35%
growth inhibition ([7]; at 33.0 µM): 97% (active)
growth inhibition ([7]; at 100.0 µM): 98% (active)
growth inhibition [8, 17]: 7%
growth inhibition [8, 18]: 11%
growth inhibition ([8]; at 50.0 µM): 84.6% (active)
growth inhibition ([9]; at 1.2 µM): -1%
growth inhibition ([9]; at 3.7 µM): 0%
growth inhibition ([9]; at 11.0 µM): 16%
growth inhibition ([9]; at 33.0 µM): 96% (active)
growth inhibition ([9]; at 100.0 µM): 97% (active)
growth inhibition [10, 17]: -13%
growth inhibition [10, 18]: 28%
growth inhibition ([10]; at 50.0 µM): 68.5%
growth inhibition ([11]; at 1.2 µM): 11%
growth inhibition ([11]; at 3.7 µM): 18%
growth inhibition [11, 17]: 6%
growth inhibition ([11]; at 11.0 µM): 2%
growth inhibition ([11]; at 33.0 µM): 93% (active)
growth inhibition [11, 18]: 70% (active)
growth inhibition ([11]; at 50.0 µM): 87.3% (active)
growth inhibition ([11]; at 100.0 µM): 97% (active)
growth inhibition ([12]; at 1.2 µM): 17%
growth inhibition ([12]; at 3.7 µM): 13%
growth inhibition ([12]; at 11.0 µM): 23%
growth inhibition ([12]; at 33.0 µM): 95% (active)
growth inhibition ([12]; at 100.0 µM): 97% (active)
growth inhibition ([13]; at 1.2 µM): -8%
growth inhibition ([13]; at 3.7 µM): -16%
growth inhibition ([13]; at 11.0 µM): -7%
growth inhibition ([13]; at 33.0 µM): 93% (active)
growth inhibition ([13]; at 100.0 µM): 98% (active)
growth inhibition ([14]; at 1.2 µM): 4%
growth inhibition ([14]; at 3.7 µM): 6%
growth inhibition ([14]; at 11.0 µM): 17%
growth inhibition ([14]; at 33.0 µM): 93% (active)
growth inhibition ([14]; at 100.0 µM): 96% (active)
growth inhibition [15, 17]: -18%
growth inhibition [15, 18]: 94% (active)
growth inhibition ([15]; at 50.0 µM): 85.5% (active)
growth inhibition ([16]; at 1.2 µM): -4%
growth inhibition ([16]; at 3.7 µM): -18%
growth inhibition ([16]; at 11.0 µM): 14%
growth inhibition ([16]; at 33.0 µM): 95% (active)
growth inhibition ([16]; at 100.0 µM): 97% (active)

CCC1(O)C(=O)OCc2c1cc1n(c2=O)Cc2cc3cc(Cl)ccc3nc2-1 (stereo unspecified)
growth inhibition ([1]; at 1.2 µM): 94% (active)
growth inhibition ([1]; at 3.7 µM): 95% (active)
growth inhibition ([1]; at 11.0 µM): 95% (active)
growth inhibition ([1]; at 33.0 µM): 95% (active)
growth inhibition ([1]; at 100.0 µM): 92% (active)
growth inhibition ([2]; at 1.2 µM): 3%
growth inhibition ([2]; at 3.7 µM): 0%
growth inhibition ([2]; at 11.0 µM): 16%
growth inhibition ([2]; at 33.0 µM): 43%
growth inhibition ([2]; at 100.0 µM): 65%
growth inhibition ([3]; at 1.2 µM): 92% (active)
growth inhibition ([3]; at 3.7 µM): 93% (active)
growth inhibition ([3]; at 11.0 µM): 94% (active)
growth inhibition ([3]; at 33.0 µM): 92% (active)
growth inhibition ([3]; at 100.0 µM): 88% (active)
growth inhibition ([4]; at 1.2 µM): 13%
growth inhibition ([4]; at 3.7 µM): 19%
growth inhibition ([4]; at 11.0 µM): 30%
growth inhibition ([4]; at 33.0 µM): 57%
growth inhibition ([4]; at 100.0 µM): 67%
growth inhibition ([5]; at 1.2 µM): 96% (active)
growth inhibition ([5]; at 3.7 µM): 94% (active)
growth inhibition [5, 17]: 97% (active)
growth inhibition ([5]; at 11.0 µM): 95% (active)
growth inhibition ([5]; at 33.0 µM): 93% (active)
growth inhibition [5, 18]: 92% (active)
growth inhibition ([5]; at 50.0 µM): 93.7% (active)
growth inhibition ([5]; at 100.0 µM): 78% (active)
growth inhibition ([6]; at 1.2 µM): 60%
growth inhibition ([6]; at 3.7 µM): 88% (active)
growth inhibition [6, 17]: 87% (active)
growth inhibition ([6]; at 11.0 µM): 93% (active)
growth inhibition ([6]; at 33.0 µM): 92% (active)
growth inhibition [6, 18]: 88% (active)
growth inhibition ([6]; at 50.0 µM): 92.7% (active)
growth inhibition ([6]; at 100.0 µM): 89% (active)
growth inhibition ([7]; at 1.2 µM): 12%
growth inhibition ([7]; at 3.7 µM): 19%
growth inhibition ([7]; at 11.0 µM): 35%
growth inhibition ([7]; at 33.0 µM): 59%
growth inhibition ([7]; at 100.0 µM): 69%
growth inhibition [8, 17]: 62%
growth inhibition [8, 18]: 84% (active)
growth inhibition ([8]; at 50.0 µM): 40.2%
growth inhibition ([9]; at 1.2 µM): 6%
growth inhibition ([9]; at 3.7 µM): 14%
growth inhibition ([9]; at 11.0 µM): 33%
growth inhibition ([9]; at 33.0 µM): 47%
growth inhibition ([9]; at 100.0 µM): 59%
growth inhibition [10, 17]: 24%
growth inhibition [10, 18]: 48%
growth inhibition ([10]; at 50.0 µM): 45.9%
growth inhibition ([11]; at 1.2 µM): -6%
growth inhibition ([11]; at 3.7 µM): 6%
growth inhibition [11, 17]: -2%
growth inhibition ([11]; at 11.0 µM): 24%
growth inhibition ([11]; at 33.0 µM): 44%
growth inhibition [11, 18]: 31%
growth inhibition ([11]; at 50.0 µM): -5.7%
growth inhibition ([11]; at 100.0 µM): 62%
growth inhibition ([12]; at 1.2 µM): 4%
growth inhibition ([12]; at 3.7 µM): 19%
growth inhibition ([12]; at 11.0 µM): 20%
growth inhibition ([12]; at 33.0 µM): 31%
growth inhibition ([12]; at 100.0 µM): 47%
growth inhibition ([14]; at 1.2 µM): 31%
growth inhibition ([14]; at 3.7 µM): 46%
growth inhibition ([14]; at 11.0 µM): 69%
growth inhibition ([14]; at 33.0 µM): 83% (active)
growth inhibition ([14]; at 100.0 µM): 80% (active)
growth inhibition [15, 17]: 45%
growth inhibition [15, 18]: 60%
growth inhibition ([15]; at 50.0 µM): 52.5%
growth inhibition ([16]; at 1.2 µM): 14%
growth inhibition ([16]; at 3.7 µM): 14%
growth inhibition ([16]; at 11.0 µM): 34%
growth inhibition ([16]; at 33.0 µM): 64%
growth inhibition ([16]; at 100.0 µM): 71% (active)
